PubChem BioAssay

Each compound was assayed on PRMT1 (protein arginine N-methyltransferase 1) (assay: PRMT1 binders on small-molecule microarrays, primary screen, biochemical, small-molecule microarray, 635 nm fluorescence (AID 1088)). Settings: small-molecule microarray binding, higher = more signal.
`O=C1c2ccccc2[C@](Cc2ccccc2I)(C(=O)NCC(F)(F)F)[C@H](c2ccc(CO)cc2)N1Cc1ccccc1Cl` was tested, and the composite z-score was 1.53.
In the case of `CCCC=C(CCC)[C@@H](NC(=O)c1cccs1)c1ccc(C(F)(F)F)cc1`, the composite z-score is reported as 1.03.
`CCCCN1CC=CC23O[C@@H]4C=CCCOC(=O)C4[C@H]2C(=O)N(CCCCCCO)[C@@H]3C1=O` (stereo partly specified) showed a composite z-score of 1.31.
`CCCCCN1CC=CC23O[C@@H]4C=CCCOC(=O)C4[C@H]2C(=O)N(CCCCCO)[C@@H]3C1=O` (stereo partly specified) gave a composite z-score of -0.192.
With `O=C(NC1CC1)[C@@H]1c2ccccc2C(=O)N(Cc2ccccc2Cl)[C@H]1c1ccc(CO)cc1` the composite z-score was 1.54.
With `COCCOC(=O)N1C(=O)[C@@]2(c3cc(C#CCC(C(=O)OC)C(=O)OC)ccc31)[C@H](C(=O)N1CCN(c3ncccn3)CC1)[C@H]1C(=O)O[C@H](c3ccccc3)[C@H](c3ccccc3)N1[C@@H]2c1ccccc1OCCO` the composite z-score was 1.55.
`CCCC[C@H]1OB(O)C[C@H]2C1=C(COC)Cn1c(=O)n(-c3ccccc3)c(=O)n12` was tested, and the composite z-score was 0.601.
Work on `Oc1ccc2cc[n+](Cc3sc4ccccc4c3Cl)cc2c1` yielded a composite z-score of 0.599.
In the case of `C=C[C@H](OC)[C@@H](OC(=O)Nc1ccc(OC)cc1)c1ccc(O)c(F)c1`, the composite z-score is reported as 0.148.
`O=C1C2C=CC(C(O)c3cc(C(F)(F)F)cc(C(F)(F)F)c3)N(n3cnnc3)C2C(=O)N1Cc1ccccc1` (stereo unspecified) gave a composite z-score of 0.369.
For `CCC(CC)C(O)C1C=CC2C(=O)NC(=O)C2N1Nc1ccc(Cl)cc1Cl` (stereo unspecified), the composite z-score was 1.4.
For `COc1cc(C(O)C2C=CC3C(=O)NC(=O)C3N2Nc2ccccn2)cc(OC)c1OC` (stereo unspecified), the composite z-score was 1.06.
`CC(C)C(CO)N1C(=O)[C@@H]2C3C(=O)OCCC/C=C\[C@H]3OC23C=CCN(CCN2CCOCC2)C(=O)[C@@H]13` (stereo partly specified) gave a composite z-score of 0.463.
Compound `C=CCN1C(=O)[C@@]2(CC=C)N=C(c3ccc(OCCCO)cc3)O[C@H]2c2ccccc21` has a composite z-score of 1.54.
`COC(=O)[C@@]1(Cc2ccccc2)N=C(c2ccc(OCCCO)cc2)O[C@H]1c1ccccc1` showed a composite z-score of 1.31.
`C=C(COC)/C(=C/C[C@@H](OC(=O)c1ccncc1)c1ccc(CO)o1)c1cc(C(=O)OC)ccc1OC` was tested, and the composite z-score was 1.53.
`CN(C)CCCC[C@@H]1NC(=O)[C@H]2C[C@@H](C(=O)NCCCCCCN)[C@@H](c3ccc(O)cc3)N2C1=O` gave a composite z-score of 1.57.
For `CO[C@H]1O[C@H](CO)[C@@H](OC(=O)Nc2ccc(Oc3ccccc3)cc2)[C@H](OC(=O)Nc2ccc3c(c2)OCO3)[C@H]1OC(=O)Nc1ccc2c(c1)OCO2`, the composite z-score was 1.53.
`Cc1ccc(S[C@]2(C(=O)NC3CC3)CC(=O)N(Cc3ccccc3)[C@@H]2c2ccc(CO)cc2I)cc1` was tested, and the composite z-score was 1.23.
Work on `CCCC#C[Si](O[C@H](CC)c1cn(Cc2cccc(Cl)c2)nn1)(C(C)C)C(C)C` yielded a composite z-score of 0.756.
`COCC(=C=CC[C@@H](O)c1cccc(OCCO)c1)C[C@@H](O)c1ccccn1` gave a composite z-score of 0.523.
For `CC(C)C[C@@H]1NC(=O)[C@H](C(C)C)NC(=O)[C@@]23C(=O)N[C@@H](Cc4ccccc4)C2[C@H](C)[C@@]2(C)O[C@H]2C3/C=C/CC/C=C/CNC1=O` (stereo partly specified), the composite z-score was 1.55.
Work on `[N-]=[N+]=Nc1ccccc1[C@@H]1OC(c2ccc(OCCCO)cc2)=N[C@]1(Cc1ccccc1)C(=O)N1CCOCC1` yielded a composite z-score of 1.56.
In the case of `COc1ccc([Si](C)(C)[C@H]2[C@H](CCO)O[C@@]3(C(=O)N(Cc4ccc(N(C=O)c5ccccc5)cc4)c4ccccc43)[C@@H]2C)cc1`, the composite z-score is reported as 0.258.
`CC(C)=CCCC(C)=CC(O)C1C=CC2C(=O)N(C)C(=O)C2N1Nc1ccccc1` (stereo unspecified) was tested, and the composite z-score was 1.55.
With `COc1cc(NN2C(C(O)c3ccco3)C=CC3C(=O)N(c4ccccc4)C(=O)C32)cc(OC)c1OC` (stereo unspecified) the composite z-score was 0.216.
`C=CC[C@@]1(C(=O)NCCN2CCOCC2)N=C(c2ccc(OCCCO)cc2)O[C@@H]1c1ccccc1N=[N+]=[N-]` was tested, and the composite z-score was 0.513.
Work on `COC(=O)[C@@]1(Cc2ccccc2)[C@H]2c3cc(C(=O)N4CCCC4)n(Cc4ccc(S(C)(=O)=O)cc4)c3C[C@H]2CN1C(=O)c1ccccc1` yielded a composite z-score of 0.375.
Compound `C=CCNC(=O)[C@@H]1[C@H]2C(=O)O[C@H](c3ccccc3)[C@H](c3ccccc3)N2[C@H](c2ccc(O)cc2)[C@@]12C(=O)N(C(=O)OCCOC)c1ccc(C#CCNC(N)=O)cc12` has a composite z-score of 1.03.
In the case of `CCOC(=O)C1=CC[C@@H](c2ccccc2)N(S(=O)(=O)c2ccc(C)cc2)[C@H]1c1ccccc1C`, the composite z-score is reported as 0.473.
With `C=CCNC(=O)[C@@H]1[C@H]2C(=O)O[C@H](c3ccccc3)[C@H](c3ccccc3)N2[C@H](c2ccc(O)cc2)[C@@]12C(=O)Nc1ccc(C#CCNC(N)=O)cc12` the composite z-score was 0.575.
